Screens as filed in PubChem BioAssay.
Many of the other results were omitted from the sample, so hits are more common in it than they were.
IDE exosite inh = displaces the probe from the exo-site of human IDE. actives 6.3% (n = 17,000). P14735. purified IDE, FL-6b probe fluorescence polarization; stronger effect = lower value. z-score at 20 µM. AID 1259349;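 active means z-score of -3 or lower, meaning strong loss of probe binding signal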;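 further: His-tagged human IDE residues 42-1019 made in E. coli with 30 nM FL-6b probe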
Numbers stand for hits; 0 = inactive.

SMILES	IDE exosite inh
CC(C)CC#Cc1ccc([C@H]2[C@H]3CN(C(=O)Cc4cccnc4)CC(=O)N3[C@H]2CO)cc1	0
CN(C)CC#Cc1ccc([C@H]2[C@@H](CO)N3CCCCN(S(=O)(=O)c4ccccc4)C[C@@H]23)cc1	0
O=C(c1ccc(F)cc1)N1CC(=O)N2[C@H](CO)[C@@H](c3ccc(-c4ccccc4F)cc3)[C@H]2C1	0
CN1CCCCN2[C@H](CO)[C@H](c3ccc(/C=C/c4ccccc4)cc3)[C@H]2C1	0
O=C(c1ccc2c(c1)OCO2)N1CC(=O)N2[C@H](CO)[C@@H](c3ccc(-c4ccccc4)cc3)[C@H]2C1	0
COc1cccc(-c2ccc([C@@H]3[C@H]4CN(C(=O)C5CCCCC5)CC(=O)N4[C@H]3CO)cc2)c1	-7.6
COc1ccccc1CNC(=O)C[C@H]1CC[C@H]2[C@H](COc3ccc(NC(C)=O)cc3C(=O)N2C)O1	0
O=C(C[C@H]1CC[C@@H]2[C@H](COC[C@@H](O)CN2Cc2ccc(F)cc2)O1)NCCc1ccccc1	0
O=C(CN1CCOCC1)N[C@H]1CC[C@H](CCn2cc(C3CC3)nn2)O[C@@H]1CO	0
O=C(Nc1ccc2c(c1)OCO2)N1C[C@@H]2N[C@H](C1)C2c1ccc(C=Cc2ccccc2)cc1 (stereo partly drawn)	0
COc1cccc(S(=O)(=O)N2CC[C@@H]3[C@H](CO)Nc4ccc(C#Cc5cccnc5)cc4[C@@H]32)c1	0
CCC(=O)N1[C@@H](CO)[C@@H](c2ccccc2)C12CN(C(=O)c1ccncc1)C2	0
CN(C)C(=O)c1cccc(-c2ccc([C@@H]3[C@@H](C#N)N(C(=O)C4CC4)[C@H]3CO)cc2)c1	0
CN(C)C(=O)c1ccc(-c2ccc([C@H]3[C@@H](C#N)N(C(=O)C4CC4)[C@@H]3CO)cc2)cc1	0
COc1ccccc1NC(=O)N1CCCCN2[C@H](CO)[C@H](c3ccc(C#Cc4ccccc4)cc3)[C@@H]2C1	0
O=C(CN1CCOCC1)N1CCCCN2[C@H](CO)[C@@H](c3ccc(/C=C/c4ccccc4)cc3)[C@H]2C1	-9.26
CN(C)c1ccc2c(c1)[C@@H]1C[C@@H](CC(=O)NCc3ccccn3)O[C@@H](CO)[C@@H]1O2	0
C[C@@H]1CCCCO[C@@H](CN(C)C(=O)Cc2ccccc2)[C@@H](C)CN([C@H](C)CO)C(=O)c2cc(NS(C)(=O)=O)ccc2O1	0
C[C@@H]1CN([C@H](C)CO)C(=O)Cc2cc(NC(=O)c3ccncc3)ccc2O[C@@H]1CN(C)C(=O)Nc1ccc(F)cc1	0
CS(=O)(=O)N1CC(=O)N2[C@H](CO)[C@H](c3ccc(C#Cc4ccccc4)cc3)[C@@H]2C1	-5.45
COc1ccccc1NC(=O)N1C[C@@H]2N[C@H](C1)C2c1ccc(/C=C/c2ccccc2)cc1 (stereo partly drawn)	0
O=C(c1ccc(F)cc1)N1CCCCN2[C@H](CO)[C@H](c3ccc(C#CC4(O)CCCC4)cc3)[C@H]2C1	-3.2
C[C@@H](NC(=O)C[C@H]1C[C@@H]2c3cc(NS(=O)(=O)c4ccc(F)cc4)ccc3O[C@@H]2[C@H](CO)O1)c1ccccc1	0
O=C(C[C@H]1C=C[C@@H](NC(=O)CCN2CCCCC2)[C@H](CO)O1)Nc1nccs1	0
COCC(=O)N1CC(=O)N2[C@H](C1)[C@@H](c1ccc(-c3ccccc3C)cc1)[C@@H]2CO	-13.6
SMILES	IDE exosite inh
CCS(=O)(=O)N1CC(=O)N2[C@H](CO)[C@@H](c3ccc(-c4ccccc4C)cc3)[C@@H]2C1	-16
O=C(C[C@H]1CC[C@H]2[C@@H](COC[C@@H](O)CN2CCC(F)(F)F)O1)NCC1CC1	0
COc1ccccc1-c1ccc([C@H]2[C@@H](CO)N(C(=O)C3CC3)[C@H]2C#N)cc1	0
C[C@@H](O)C#Cc1ccc([C@@H]2[C@@H](CO)N3CCCCN(C(=O)c4ccc(F)cc4)C[C@H]23)cc1	0
COc1ccc(CN2C[C@H](O)COC[C@@H]3O[C@@H](CC(=O)N(C)C)CC[C@H]32)cc1	0
Cc1cccc(-c2ccc([C@@H]3[C@@H](CO)N4C(=O)CN(C(=O)Cc5ccccn5)C[C@@H]34)cc2)c1	-12
Cc1ccccc1-c1ccc([C@H]2[C@@H](CO)N3CCCCN(C(=O)NC4CCCC4)C[C@@H]23)cc1	-19.3
COc1cccc(S(=O)(=O)Nc2ccc3c(c2)C(=O)N(C)[C@H]2CC[C@@H](CC(=O)NCC4CCCCC4)O[C@H]2CO3)c1	0
O=C1N[C@H](Cc2ccccc2)COCc2cnnn2CC[C@H]1Cc1ccc(-c2ccccc2)cc1	0
O=C(c1ccc(F)cc1)N1CCCCN2[C@H](CO)[C@H](c3ccc(/C=C/c4ccccc4)cc3)[C@@H]2C1	0
CNC[C@@H]1OCc2cnnn2CCCC(=O)N([C@@H](C)CO)C[C@H]1C	0
C[C@@H]1CN([C@@H](C)CO)C(=O)c2cc(-c3cccc(C#N)c3)cnc2O[C@H]1CN(C)C(=O)C1CCOCC1	0
CCC(=O)N1CCCCN2[C@@H](CO)[C@H](c3ccc(-c4ccc(F)cc4)cc3)[C@@H]2C1	0
CO[C@@H]1CN(C)C(=O)c2cc(NC(=O)c3cnccn3)ccc2OC[C@H](C)NC[C@H]1C	0
